Test results reported in the supplement of paper PMC6555819.

What was measured:
Assay in all cases: PBM binding z-score (relative to random genomic background probes); higher = stronger binding; sequences stand for … in GC…GCGATTGACAGCGTAGAATGAAGG
[1] = tested on: FXR:RXRa (NR concentration 270 nM, RXRa partner concentration 90 nM)
Outline: (§1)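 Custom Agilent 4×180K protein-binding microarrays carried double-stranded probes, each with a 34-nt variable region. These regions held direct-repeat seeds, single-nucleotide variants, half-site ablations and random human genomic background sequences. Ligand-free nuclear receptor dimers were incubated on the arrays for 1 h, antibodies against each partner (one per run) detected binding, and scanned fluorescence was regression-normalized. Binding z-scores take the random background probes as reference.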

[2] = tested on: LXRa:RXRa (NR concentration 270 nM, RXRa partner concentration 90 nM)
Outline: as §1

[3] = tested on: LXRa homodimer (NR concentration 270 nM)
Outline: as §1

[4] = tested on: LXRb:RXRa (NR concentration 270 nM, RXRa partner concentration 90 nM)
Outline: as §1

[5] = tested on: LXRb homodimer (NR concentration 270 nM)
Outline: as §1

[6] = tested on: PPARa:RXRa (NR concentration 270 nM, RXRa partner concentration 90 nM)
Outline: as §1

[7] = tested on: PPARg:RXRa (NR concentration 180 nM, RXRa partner concentration 90 nM)
Outline: as §1

[8] = tested on: PPARg:RXRa 270nM:90nM, anti-RXR (NR concentration 270 nM, RXRa partner concentration 90 nM)
Outline: as §1

[9] = tested on: PPARg:RXRa 30nM:10nM, anti-RXR (NR concentration 30 nM, RXRa partner concentration 10 nM)
Outline: as §1

[10] = tested on: PPARg:RXRa 90nM:30nM, anti-RXR (NR concentration 90 nM, RXRa partner concentration 30 nM)
Outline: as §1

[11] = tested on: PPARg:RXRa DBDmut IVT, anti-RXR (DBD mutation: RXRa K156A/R161A, NR concentration 270 nM, RXRa partner concentration 90 nM)
Outline: as §1

[12] = tested on: PPARg:RXRa IVT, anti-PPARg (NR concentration 270 nM, RXRa partner concentration 90 nM)
Outline: as §1

[13] = tested on: PPARg DBDmut:RXRa IVT, anti-PPARg (DBD mutation: PPARg1 K132A/R137A, NR concentration 270 nM, RXRa partner concentration 90 nM)
Outline: as §1

[14] = tested on: PPARg DBDmut IVT, anti-PPARg (DBD mutation: PPARg1 K132A/R137A, NR concentration 270 nM)
Outline: as §1

[15] = tested on: PPARg homodimer (NR concentration 180 nM)
Outline: as §1

[16] = tested on: PXR:RXRa (NR concentration 270 nM, RXRa partner concentration 90 nM)
Outline: as §1

[17] = tested on: PXR homodimer (NR concentration 270 nM)
Outline: as §1

[18] = tested on: RARa:RXR (NR concentration 270 nM, RXRa partner concentration 90 nM)
Outline: as §1

[19] = tested on: RARa homodimer (NR concentration 270 nM)
Outline: as §1

[20] = tested on: RARb:RXRa (NR concentration 270 nM, RXRa partner concentration 90 nM)
Outline: as §1

Sequence | PBM binding z-score [1] | PBM binding z-score [2] | PBM binding z-score [3] | PBM binding z-score [4] | PBM binding z-score [5] | PBM binding z-score [6] | PBM binding z-score [7] | PBM binding z-score [8] | PBM binding z-score [9] | PBM binding z-score [10] | PBM binding z-score [11] | PBM binding z-score [12] | PBM binding z-score [13] | PBM binding z-score [14] | PBM binding z-score [15] | PBM binding z-score [16] | PBM binding z-score [17] | PBM binding z-score [18] | PBM binding z-score [19] | PBM binding z-score [20]
TCTATTAGTTGAAGGGCAACCGACGAGTCCGTTT | 0.607 | 1.21 | 0.32 | 0.682 | 0.453 | 0.751 | 0.154 | 2.11 | 3.61 | 2.69 | 2.35 | 0.776 | 1.09 | 0.986 | 1.26 | 1 | 1.32 | 0.605 | 0.801 | 1.61
ACTATTCGTTGAGACGAGGGCAACCGATAGGTTG | 0.146 | -0.0079 | -0.194 | 0.132 | 0.215 | 0.431 | 0.548 | 0.366 | 0.255 | 0.115 | 0.199 | 0.823 | 1.01 | 0.89 | 0.322 | 0.447 | 0.0808 | 0.403 | 0.418 | 0.886
CGTCCAAGGTCAGGGAGGTCAGTGAATGCCGAGT | 6.32 | 5.28 | 2.42 | 4.43 | 0.00503 | 5.2 | 4.29 | 4.63 | 0.9 | 3.13 | 2.94 | 3.53 | -0.257 | -1.31 | 4.71 | 6.02 | 10.3 | 5.53 | 2.15 | 5.33
ATATGTAGGTTATCGGGTCATTCCGTTTGCGCAT | 3.08 | 3.17 | 1.85 | 3.11 | 0.638 | 4.81 | 6.78 | 5.92 | 3.37 | 5.6 | 7.56 | 7.62 | 4.25 | 2.25 | 2.58 | 3.12 | 1.27 | 3.83 | 0.962 | 2.65
GCAGAGAGGTGAAACGCAGGTAACTCAGGGTGGC | 0.782 | 1.12 | -0.671 | 0.662 | -1.3 | 2.86 | 1.21 | 1.02 | -0.323 | -0.000796 | 2.17 | 1.97 | -0.463 | -1.39 | -0.0516 | 0.34 | -0.544 | 1.48 | -0.435 | 1.88
CGTCAAGGTTCAACTAAGGTAACGTAAAGCACGC | 5.26 | 4.66 | 1.12 | 2.96 | 0.335 | 4.18 | 2.49 | 2.73 | 0.464 | 1.82 | -0.0468 | 0.857 | -0.137 | -0.827 | 1.13 | 3.96 | 0.241 | 3.05 | 0.652 | 3.14
CCTCGGAGGACAAAAGGTCAGAGCTGTCCGCTTT | 3.66 | 4.52 | 2 | 3.34 | -0.114 | 3.96 | 1.65 | 3.76 | 1.1 | 3.22 | 1.07 | 1.62 | -0.684 | -1.47 | 4.04 | 3.72 | 0.0706 | 4.59 | 0.836 | 4.61
GCACATAGGTAATACAAGGTGAAAGTCCGATTGT | 0.681 | 2.96 | 0.0603 | 0.767 | -0.39 | 1.47 | 0.894 | 0.539 | 0.253 | 0.343 | 0.57 | 1.1 | 0.738 | 0.527 | 0.516 | 0.612 | -0.214 | 1.59 | 0.568 | 0.552
CCTAGCAGGCCAGGGTCACTCCAGCATTTCGCTT | 1.55 | 1.25 | -0.465 | 1.65 | -0.731 | 2.73 | 0.332 | 1.25 | -0.559 | 0.667 | 0.422 | 1.18 | -1.53 | -1.63 | 1.15 | 2.12 | -0.229 | 2.93 | 0.279 | 2.47
AGAATGAGGGCAATGAGTTGATAGCACGGGTGGC | 0.728 | 0.505 | -0.515 | -0.0914 | -0.286 | 1.91 | 1.79 | 1.42 | 0.0297 | 0.697 | 4.59 | 3.33 | 0.634 | 0.0242 | 0.0668 | 1.89 | 5.25 | 0.357 | 0.124 | 2.04
ATCTGTAGGTTACATCCGGGTCATTCAGGCTATG | 1.94 | 4.67 | 1.97 | 2.81 | 1.35 | 3.22 | 1.98 | 2.56 | 0.963 | 1.83 | 3.84 | 4.04 | 1.35 | 1.89 | 1.96 | 3.52 | 1.9 | 3.18 | 0.982 | 2.34
TTACCAAGGTGAATGTCGTTGATCCCTCTGTAGA | 0.755 | 0.993 | -0.247 | 0.681 | -0.413 | 1.51 | 0.279 | 1.04 | 0.788 | 0.922 | 1.97 | 2.48 | 0.0323 | 0.0146 | 0.593 | 0.524 | -0.383 | 1.12 | 0.309 | 1.34
AGAATGAGGTTAATAAGATCAGGGAATTGCGGTC | 1.38 | 1.15 | 0.213 | 1.24 | 0.00596 | 2.74 | 1.75 | 2.22 | 0.516 | 1.58 | 3.37 | 2.89 | 0.759 | 0.384 | 1.23 | 1.06 | 0.151 | 1.48 | 0.329 | 1.58
TCTATTAGTTTATTAGGGCAACCGAAACAGCGGA | 1.14 | 0.997 | 1.69 | 1.25 | 2.21 | 2.4 | 1.56 | 3.07 | 3.87 | 3.33 | 4.65 | 4.46 | 2.16 | 2.42 | 1.44 | 1.07 | 1.21 | 0.944 | 1.74 | 1.57
